Measured values as given in the supplement of paper PMC8866396.
± gives the standard deviation of the averaged measurements.

Test system: IL-6-GFP PC-9GR
Test: cell viability (CCK-8 OD) relative to DMSO control (fraction of control); higher = more viable cells
Settings: compound concentration: 10 uM; treatment time: 48 h
Procedure, shortened: (§1)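 Compounds from a purchased library of 510 were each tested at a final 10 μM for 48 h on PC-9 and PC-9GR lung cancer cells plated at 3000 cells/well in 96-well plates. These cells overexpressed IL-6-GFP from a lentiviral construct. Viability came from CCK-8 absorbance, given as the optical density of each well over that of the vehicle control well, across independent replicates numbering two.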

| SMILES | cell viability |
| --- | --- |
| COC1CC2CCC(C)C(O)(O2)C(=O)C(=O)N2CCCCC2C(=O)OC(C(C)CC2CCC(OCCO)C(OC)C2)CC(=O)C(C)/C=C(\C)C(O)C(OC)C(=O)C(C)CC(C)/C=C/C=C/C=C/1C (stereo unspecified) [Everolimus (RAD001)] | 0.985 ± 0.068 |
| CC1(C)CCC(CN2CCN(c3ccc(C(=O)NS(=O)(=O)c4ccc(NCC5CCOCC5)c([N+](=O)[O-])c4)c(Oc4cnc5[nH]ccc5c4)c3)CC2)=C(c2ccc(Cl)cc2)C1 [Venetoclax (ABT-199, GDC-0199)] | 0.907 ± 0.17 |
| CCOc1cc2ncc(C#N)c(Nc3ccc(OCc4ccccn4)c(Cl)c3)c2cc1NC(=O)/C=C/CN(C)C [Neratinib (HKI-272)] | 0.795 ± 0.045 |
| Nc1c(CC(=O)[O-])cccc1C(=O)c1ccc(Br)cc1.[Na+] [Bromfenac Sodium] | 0.923 ± 0.095 |
| COc1cccc2c1C(=O)c1c(O)c3c(c(O)c1C2=O)CC(O)(C(=O)CO)CC3OC1CC(N)C(O)C(C)O1.Cl (stereo unspecified) [Doxorubicin (Adriamycin) HCl] | 0.159 ± 0.12 |
| O=C1Nc2ccccc2/C1=C1\Nc2ccccc2C1=O [Indirubin] | 1.28 ± 0.29 |
| CN1CCN(c2ccc(C(=O)Nc3n[nH]c4ccc(Cc5cc(F)cc(F)c5)cc34)c(NC3CCOCC3)c2)CC1 [Entrectinib (RXDX-101)] | 0.164 ± 0.14 |
| CC(Oc1cc(-c2cnn(C3CCNCC3)c2)cnc1N)c1c(Cl)ccc(F)c1Cl [(S)-crizotinib] | 0.458 ± 0.15 |
| CCCCOC(=O)c1ccccc1Nc1cccc(C(F)(F)F)c1 [Ufenamate] | 0.8299 ± 0.0043 |
| Cl.N=C1CCCN1Cc1[nH]c(=O)[nH]c(=O)c1Cl.O=c1[nH]c(=O)n(C2CC(O)C(CO)O2)cc1C(F)(F)F.O=c1[nH]c(=O)n(C2CC(O)C(CO)O2)cc1C(F)(F)F (stereo unspecified) | 0.556 ± 0.067 |
| Cc1ccc(-c2ncc(Cl)cc2-c2ccc(S(C)(=O)=O)cc2)cn1 [Etoricoxib] | 0.855 ± 0.092 |
| CC(=O)Nc1ccccc1 [Acetanilide] | 1.31 ± 0.19 |

Test system: IL-6-GFP PC-9
Test: as above
Settings: compound concentration: 10 uM; treatment time: 48 h
Procedure, shortened: as §1

| SMILES | cell viability |
| --- | --- |
| CC(CCC(=O)[O-])C1CCC2C3C(O)CC4CC(O)CCC4(C)C3CC(O)C12C.[Na+] (stereo unspecified) [Sodium cholate] | 0.997 ± 0.067 |
| COc1nc2ccc(Br)cc2cc1C(c1ccccc1)C(O)(CCN(C)C)c1cccc2ccccc12 (stereo unspecified) [Bedaquiline] | 0.85 ± 0.17 |
| CCOC(=O)N1CCC(=C2c3ccc(Cl)cc3CCc3cccnc32)CC1 [Loratadine] | 0.934 ± 0.18 |
| COc1ccc2c(c1)c(CC(=O)O)c(C)n2C(=O)c1ccc(Cl)cc1 [Indomethacin] | 1.03 ± 0.027 |
| CCc1cccc2c3c([nH]c12)C(CC)(CC(=O)O)OCC3 (stereo unspecified) [Etodolac] | 0.989 ± 0.076 |
| O=c1oc2cc(O)ccc2s1 [Tioxolone] | 1.121 ± 0.0078 |
| COc1cccc2c1C(=O)c1c(O)c3c(c(O)c1C2=O)CC(O)(C(C)=O)CC3OC1CC(N)C(O)C(C)O1.Cl (stereo unspecified) [Daunorubicin HCl] | 0.0966 ± 0.039 |
| NC(CCC(=O)NC(CS)C(=O)NCC(=O)O)C(=O)O (stereo unspecified) [Glutathione] | 1.1 ± 0.15 |
| CN(N=O)C(=O)NC1C(O)OC(CO)C(O)C1O (stereo unspecified) [Streptozotocin (STZ)] | 0.636 ± 0.052 |
| O=C([O-])c1cc(N=Nc2ccc(O)c(C(=O)[O-])c2)ccc1O.[Na+].[Na+] [Olsalazine Sodium] | 1.25 ± 0.062 |
| COC(=O)NC(C(=O)N1CCCC1c1ncc(-c2ccc3c(c2)OC(c2ccccc2)n2c-3cc3cc(-c4cnc(C5CCCN5C(=O)C(NC(=O)OC)C(C)C)[nH]4)ccc32)[nH]1)C(C)C (stereo unspecified) [Elbasvir] | 0.809 ± 0.035 |
| COc1ccc(C2OCC3C(c4cc(OC)c(OC)c(OC)c4)OCC23)cc1OC (stereo unspecified) [Magnolin] | 1.08 ± 0.081 |
| Cc1cccc(N(C)C(=S)Oc2ccc3ccccc3c2)c1 [Tolnaftate] | 0.8891 ± 0.0065 |
| CC1(C)SC2C(NC(=O)C(c3ccccc3)S(=O)(=O)[O-])C(=O)N2C1C(=O)[O-].[Na+].[Na+] (stereo unspecified) [Sulbenicillin Sodium] | 0.857 ± 0.019 |
| Cc1ccc(C2OC(CO)C(O)C(O)C2O)cc1Cc1ccc(-c2ccc(F)cc2)s1.Cc1ccc(C2OC(CO)C(O)C(O)C2O)cc1Cc1ccc(-c2ccc(F)cc2)s1.O (stereo unspecified) [Canagliflozin hemihydrate] | 0.932 ± 0.22 |
| CC(=O)O.CCNC(=O)C1CCCN1C(=O)C(CCCNC(=N)N)NC(=O)C(CC(C)C)NC(=O)C(CC(C)C)NC(=O)C(Cc1ccc(O)cc1)NC(=O)C(CO)NC(=O)C(Cc1c[nH]c2ccccc12)NC(=O)C(Cc1c[nH]cn1)NC(=O)C1CCC(=O)N1 (stereo unspecified) [Leuprolide Acetate] | 1.28 ± 0.073 |
| COC1CC2CCC(C)C(O)(O2)C(=O)C(=O)N2CCCCC2C(=O)OC(C(C)CC2CCC(OP(C)(C)=O)C(OC)C2)CC(=O)C(C)/C=C(\C)C(O)C(OC)C(=O)C(C)CC(C)/C=C/C=C/C=C/1C (stereo unspecified) [Ridaforolimus (Deforolimus, MK-8669)] | 0.571 ± 0.42 |
| CC(=O)OC[C@H]1O[C@@H]([S-])[C@H](OC(C)=O)[C@@H](OC(C)=O)[C@@H]1OC(C)=O.CCP(CC)CC.[Au+] [Auranofin] | 0.0702 ± 0.04 |
| COc1cc(C2Oc3ccc(C4Oc5cc(O)cc(O)c5C(=O)C4O)cc3OC2CO)ccc1O (stereo unspecified) [Silymarin] | 1.21 ± 0.17 |
| COc1cc(/C=C/C(=O)/C=C(O)/C=C/c2ccc(O)c(OC)c2)ccc1O [Curcumin] | 0.985 ± 0.12 |

| SMILES | cell viability |
| --- | --- |
| CCCCCCCCCCCCCCCCCCOP(=O)([O-])OC1CC[N+](C)(C)CC1 [Perifosine (KRX-0401)] | 0.786 ± 0.059 |
| COc1ccc(-c2ccc3cc(C(=O)O)ccc3c2)cc1C12CC3CC(CC(C3)C1)C2 [Adapalene] | 0.765 ± 0.3 |
| COc1ccc2cc(C(C)C(=O)[O-])ccc2c1.[Na+] (stereo unspecified) [Naproxen Sodium] | 1.16 ± 0.16 |
| N#CC1(c2ccc(NC(=O)c3cccnc3NCc3ccncc3)cc2)CCCC1 [Apatinib] | 1.177 ± 0.0032 |
| Cc1nnc(C(=O)NC(C)(C)c2nc(C(=O)NCc3ccc(F)cc3)c(O)c(=O)n2C)o1 [Raltegravir (MK-0518)] | 1.39 ± 0.3 |
| C/C=C(/C(=C/C)c1ccc(O)cc1)c1ccc(O)cc1 [Dienestrol] | 1.16 ± 0.093 |
| CCOc1ccc(Cc2cc(C34OCC(CO)(O3)C(O)C(O)C4O)ccc2Cl)cc1 (stereo unspecified) [Ertugliflozin] | 0.987 ± 0.16 |
| COC1CC2CCC(C)C(O)(O2)C(=O)C(=O)N2CCCCC2C(=O)OC(C(C)CC2CCC(OCCO)C(OC)C2)CC(=O)C(C)/C=C(\C)C(O)C(OC)C(=O)C(C)CC(C)/C=C/C=C/C=C/1C (stereo unspecified) [Everolimus (RAD001)] | 0.66 ± 0.29 |
| CC1(C)CCC(CN2CCN(c3ccc(C(=O)NS(=O)(=O)c4ccc(NCC5CCOCC5)c([N+](=O)[O-])c4)c(Oc4cnc5[nH]ccc5c4)c3)CC2)=C(c2ccc(Cl)cc2)C1 [Venetoclax (ABT-199, GDC-0199)] | 1.03 ± 0.15 |
| CCOc1cc2ncc(C#N)c(Nc3ccc(OCc4ccccn4)c(Cl)c3)c2cc1NC(=O)/C=C/CN(C)C [Neratinib (HKI-272)] | 0.506 ± 0.052 |
| Nc1c(CC(=O)[O-])cccc1C(=O)c1ccc(Br)cc1.[Na+] [Bromfenac Sodium] | 1 ± 0.14 |
| COc1cccc2c1C(=O)c1c(O)c3c(c(O)c1C2=O)CC(O)(C(=O)CO)CC3OC1CC(N)C(O)C(C)O1.Cl (stereo unspecified) [Doxorubicin (Adriamycin) HCl] | 0.136 ± 0.03 |
| O=C1Nc2ccccc2/C1=C1\Nc2ccccc2C1=O [Indirubin] | 0.916 ± 0.059 |
| CN1CCN(c2ccc(C(=O)Nc3n[nH]c4ccc(Cc5cc(F)cc(F)c5)cc34)c(NC3CCOCC3)c2)CC1 [Entrectinib (RXDX-101)] | 0.515 ± 0.14 |
| CC(Oc1cc(-c2cnn(C3CCNCC3)c2)cnc1N)c1c(Cl)ccc(F)c1Cl [(S)-crizotinib] | 0.756 ± 0.12 |
| CCCCOC(=O)c1ccccc1Nc1cccc(C(F)(F)F)c1 [Ufenamate] | 0.992 ± 0.24 |
| Cl.N=C1CCCN1Cc1[nH]c(=O)[nH]c(=O)c1Cl.O=c1[nH]c(=O)n(C2CC(O)C(CO)O2)cc1C(F)(F)F.O=c1[nH]c(=O)n(C2CC(O)C(CO)O2)cc1C(F)(F)F (stereo unspecified) | 0.812 ± 0.28 |
| Cc1ccc(-c2ncc(Cl)cc2-c2ccc(S(C)(=O)=O)cc2)cn1 [Etoricoxib] | 1.21 ± 0.029 |
| CC(=O)Nc1ccccc1 [Acetanilide] | 1.24 ± 0.12 |
